Screening data: PubChem BioAssay, National Center for Advancing Translational Sciences (NCATS)
Only some compounds are listed: those with a hit (about 6.2% of all), similar ones and a draw of the others.
KinaseGlo FLuc: counter-screen: inhibitors of Kinase-Glo firefly luciferase | Q27757 | Kinase-Glo luciferase, ATP luminescence, 8 min | Potency, µM (highest dose often 38.3 µM), inactives show top-dose activity change, negative = inhibition, usual class: inhibitors | hit rate 0.28% among 200,000 | AID 1379; further: nearly all actives have a fitted effect of over 60% in size
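Luminescence was the read-out, taken after 8-minute incubation at ambient temperature. Luciferase turned over luciferin with 10 uM ATP in imidazole pH 7.2 buffer containing KCl, MgCl2, Tween 20 and BSA.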
RORgamma inh: inhibitors of mouse ROR gamma transcriptional activity; P51450; AID 2551; Potency, µM (series often up to 53.6 µM), without a hit: at the top dose activity change, negative = inhibition, actives largely listed as inhibitors; hit rate 5.4% among 310,000; Drosophila S2 Gal4-RORgamma UAS-luciferase reporter, 20 h; further: nearly all actives have a fitted effect of over 60% in size
Target sequence (P51450 whole entry, looked up, the tested form may be a part): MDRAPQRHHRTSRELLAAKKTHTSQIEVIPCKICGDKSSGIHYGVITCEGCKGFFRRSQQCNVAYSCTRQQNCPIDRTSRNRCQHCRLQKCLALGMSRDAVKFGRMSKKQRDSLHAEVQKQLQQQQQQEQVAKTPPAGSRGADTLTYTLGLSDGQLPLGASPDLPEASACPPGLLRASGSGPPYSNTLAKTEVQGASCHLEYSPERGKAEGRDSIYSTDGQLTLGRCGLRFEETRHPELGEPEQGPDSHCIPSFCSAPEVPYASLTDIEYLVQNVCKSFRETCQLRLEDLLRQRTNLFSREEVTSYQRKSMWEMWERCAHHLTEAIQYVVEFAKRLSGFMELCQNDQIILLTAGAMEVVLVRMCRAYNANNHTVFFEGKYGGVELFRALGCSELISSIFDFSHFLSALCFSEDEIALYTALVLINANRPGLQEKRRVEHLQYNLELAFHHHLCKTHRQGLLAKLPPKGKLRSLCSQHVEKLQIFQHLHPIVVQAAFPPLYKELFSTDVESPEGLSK
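Stable Schneider cell line, Gal4 DNA-binding domain fused to ROR gamma, UAS-luciferase. Cmpd 1 hr RT → CuSO4 700 uM final → 20 hr RT → luciferase reagent 10 min → luminescence.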
Gal4-VP16 FLuc: Gal4-VP16 reporter inhibition counter-screen. Drosophila S2 Gal4-VP16 UAS-luciferase, luminescence, 20 h. Potency, µM (top dose mostly 53.6 µM), without a hit: at the highest dose activity, negative = inhibition, most hits filed as inhibitors. hit rate 3.5% among 310,000;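 further: Gal4-VP16 expression switched on by copper sulfate through the metallothionein promoter; nearly all actives have a fitted effect of over 50% in size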
* marks the source's active call; other numbers are inactive results; ? = inconclusive; . = no result shown; [ ] = remark or other dose. The call rests on the fitted dose curve; in most records, active means well fitted curve in the direction sought with a large enough effect; inconclusive means small, poorly fitted or top-dose-only effect, or another doubt; inactive means no such curve, though single readings can be large; an effect the other way counts as inactive or inconclusive. On the % scale 0 is the no-effect control and ±100 the full control effect; potency means the concentration at half of the fitted maximal effect.

SMILES | KinaseGlo FLuc | RORgamma inh | Gal4-VP16 FLuc
Cc1cc(OCC(=O)NNC(=S)NC(=O)c2cccs2)ccc1Cl | . | 7.94µM* | ?
Cc1nc2ccccc2c(=O)n1N(c1ccccc1)c1ccccc1 | -2.7% | 27.1% | -7.7%
CC(=O)CSc1nc2c(c(=O)[nH]c(=O)n2C)n1CCCc1ccccc1 | . | ? | 6.2%
OC1OC[C@H](O)[C@H](O)[C@H]1O (stereo not given in full) | . | 2.9% | -7.5%
COc1cccc(C2=Nn3c(nnc3-c3cccc(OC)c3OC)SC2)c1 | . | -2.7% | -1.2%
Cc1c(Cl)cccc1NC(=O)NCc1ccc(F)cc1 | -3.9% | 0.3% | -6.6%
Cc1cc(NC(=O)c2cc(C(C)C)on2)nn1Cc1ccc(Cl)cc1 | 4.3% | 19.5% | 7.9%
OCCNNC(=S)NC1CC2C=CC1C2 (stereo not given) | . | -34.3% | 13.2%
COc1cc(OC)c(NS(=O)(=O)c2c(C(=O)N3CCCCC3)c(C)n(C)c2C)cc1Cl | . | 10.9% | -2.2%
O=C(NN=C1CCCC1)c1n[nH]c2c1CCCC2 | 12.6µM* | -19.4% | -2.2%
CC1(O)CC2C(CC1O)C2(C)C (stereo not given) | 0.6% | -9.6% | 4.4%
CC(=O)Nc1cc(C)nn1-c1nc(C)cc(C)n1 | 1.5% | ? | 0.3%
Cc1ccc[n+](CC(=O)c2ccc(NC(=O)c3ccccc3)cc2)c1 | -1.1% | 15.4% | -0.9%
COCCNC(=S)N1CCN(C(c2ccccc2)c2ccccc2)CC1 | . | -37.3% | 4.2%
COc1cccc([C@@H]2Oc3ccc(Br)cc3C[C@H]2OC(=O)N[C@H]2CCCc3ccccc32)c1 | -0.7% | -9.5% | 0.7%
CCN(CC(=O)NC(C)C)C(=O)[C@@H](NC(=O)c1ccco1)C(C)C | 5.0% | 18.6% | 0.2%
CC(=O)Nc1c(-c2ccc3ccccc3c2)nc2ccccn12 | . | -15.4% | -6.3%
Cc1snc2sc(C(=O)c3ccc(F)cc3)c(N)c12 | . | 21.0% | 15.6%
COc1ccc(C(=O)NCCC2=CCCCC2)cc1 | -4.8% | 12.6µM* | ?
CC1CC2(CC(C)(C(=O)CSc3n[nH]c(-c4ccccc4Cl)n3)OC2=O)C(=O)O1 (stereo not given) | 1.0% | 10µM* | ?
COC(=O)NC(=S)Nc1ccc(Oc2ccc(Cl)cc2)c(Cl)c1 | -2.9% | 4.47µM* | 5.01µM*
C=CCn1c(SCC(=O)Nc2cc(C)on2)nc2c([nH]c3ccccc32)c1=O | . | ? | 11.2µM*
Cc1cccn2cc(-c3cccc(S(=O)(=O)N4CC(C)OC(C)C4)c3)nc12 (stereo not given) | . | -28.5% | 2.4%
Cc1nonc1CN(C)C(=O)c1ccc(OC2CCN(C(=O)c3cccnc3)CC2)cc1 | 3.6% | 4.6% | -0.2%
NNC(=O)c1ccc(-c2cccc([N+](=O)[O-])c2)o1 | -2.5% | 4.8% | 15.1%
SMILES | KinaseGlo FLuc | RORgamma inh | Gal4-VP16 FLuc
CCOC(=O)c1c(NC(=O)c2cnn3c2NC(c2cccc(OC)c2)CC3C(F)(F)F)sc2c1CCCC2 (stereo not given) | 1.2% | -15.8% | 3.8%
CCC/C=C(\CCC)C(NC(=O)c1ccc(C(=O)OC)cc1)c1ccc(C(=O)OC)cc1 (stereo not given) | -1.2% | 4.6% | 1.7%
CCOC(=O)c1c(C)nc2sc3c(c2c1-c1ccc(OC)cc1)NC(c1ccc(OC)cc1)NC3=O (stereo not given) | -5.2% | 2.2% | -8.7%
Cc1csc(NC(=O)COCC(=O)O)c1-c1nc2ccccc2s1 | . | -8.9% | -27.5%
C=CCn1c(CSc2nc3ccccc3s2)n[nH]c1=S | -0.4% | 11.1% | -24.5%
O=c1ccc2ccc(Oc3ccc([N+](=O)[O-])cc3[N+](=O)[O-])cc2o1 | 2.8% | 10µM* | ?
COc1ccccc1OCC(=O)NNC(=O)c1cnccn1 | -2.9% | 11.2µM* | -2.9%
COc1cccc(Cn2c(=O)c(-c3cc(F)cc(F)c3)nc3cnc(N4CCNCC4)nc32)c1 | . | 2.82µM* | ?
CCc1ccc2c(c1)/C(=N/N(C)C(=S)NC)C(=O)N2 | -3.0% | 2.5% | 4.8%
Cc1ccc(C)c(NS(=O)(=O)c2cc(C(=O)O)ccc2Cl)c1 | -0.8% | . | .
COc1ccc(OCCn2cc(C=O)c3ccccc32)cc1 | . | ? | -23.2%
C/C(N)=C(/C#N)C(=O)CSc1nnnn1-c1ccc(C)cc1C | -8.5% | -25.1% | 12.6µM*
Cc1cc(N/N=C/c2ccco2)c2ccccc2n1 | -1.2% | -5.2% | -9.3%
O=C(CSc1nc2ccccc2s1)N/N=C/c1cc([N+](=O)[O-])ccc1O | . | 5.01µM* | ?
NNc1nnc2c3cc(F)ccc3n(CCc3ccccc3)c2n1 | . | ? | -3.8%
Cc1ccc(N2CN(Cc3cccnc3)CNC2=S)cc1 | 2.8% | -11.0% | -12.1%
O=C1CC(N2CCN(c3ccc(S(=O)(=O)N4CCCC4)cc3)CC2)C(=O)N1c1ccc(F)cc1 (stereo not given) | -0.5% | 8.2% | -9.2%
COc1cc(C2C(C#N)=C(N)N(N(C)C)C3=C2C(=O)CC(C)(C)C3)ccc1O (stereo not given) | . | -0.5% | 9.9%
Cc1ccc(C(=O)N/C(=C\c2ccccc2)C(=O)NCCN2CCOCC2)cc1 | . | -21.6% | -9.9%
COCCN(CCOC)C(=S)Nc1cc(S(=O)(=O)N(C)C)ccc1C | -1.3% | 12.8% | 1.9%
Cc1cc(C)c2c(c1)/C(=C/C(=O)c1ccc(Br)s1)C(=O)N2 | -2.1% | 17.7% | 7.7%
COc1ccc(-n2ncc(Cl)c(Cl)c2=O)cc1 | 0.3% | 2µM* | ?
O=C(/C(Br)=C/Nc1cc(Cl)ccc1Cl)C(F)(F)F | -0.6% | -41.2% | -5.0%
COc1ccc(-n2c(SCC(=O)NCCCN3CCCC3=O)nnc2C(C)N2CCCCC2)cc1 (stereo not given) | 2.3% | 8.8% | 12.9%
O=c1[nH]c(=O)n(-c2ccc(F)cc2)c2c1C(C(F)(F)F)(C(F)(F)F)N=C(c1ccc(F)cc1)N2 | -1.2% | -26.0% | 15.8µM*
SMILES | KinaseGlo FLuc | RORgamma inh | Gal4-VP16 FLuc
COc1ccc(CC(=O)NCC(C)(C)N2CCOCC2)cc1 | . | 6.1% | -0.1%
O=C(NCCCn1ccnc1)c1ccc(C(F)(F)F)cc1 | . | 4.0% | -21.2%
COC(=O)CNc1c(-c2ccccn2)nc2ccc(Br)cn12 | -27.4% | ? | ?
c1coc(CNc2nc3nonc3nc2NCc2ccco2)c1 | -0.4% | 0.0% | 12.6µM*
Cc1cc2c(c(=O)n1Cc1cccnc1)C(c1cccs1)C(C#N)=C(N)O2 (stereo not given) | 2.8% | 15.5% | 1.6%
O=C(c1ccccc1)c1ccc(N2CCN(C(=O)c3cccc(F)c3F)CC2)c(F)c1 | . | ? | 12.6µM*
O=C(CN1CCOCC1)Nc1ccc(OC(F)(F)F)cc1 | . | 9.3% | -1.4%
CCCCC(=O)Nc1ccc(NC(=S)NC(=O)c2ccco2)cc1OC | . | 9.8% | -0.3%
Cc1cc(O)c(Oc2cc(C)cc(O)c2O)c(O)c1 | . | 17.8µM* | ?
COc1ccc(-n2nc(C)c3c(=O)c4c([nH]c32)CCCC4)cc1 | . | -1.0% | -2.8%
S=c1[nH]nc(-c2ccccc2)n1/N=C/C=C/c1ccco1 | 3.4% | 2.82µM* | 3.16µM*
